High-throughput results deposited in PubChem by National Center for Advancing Translational Sciences (NCATS).
Hits are enriched below; roughly 2.8% of the tested compounds scored in any of these assays.
B2AR arrestin – qHTS assay of beta-arrestin-biased ligands of beta2-adrenergic receptor; Beta-2 adrenergic receptor (Homo sapiens), P07550; beta-arrestin recruitment to beta2AR, cell-based reporter; Potency, µM (titrated, usually from 46.1 µM), inactives show at the top dose activation, hits mostly activators; 330,000 compounds, 0.02% hits; AID 492947, 2010; active = well fitted activation curve with a large enough effect; inconclusive = small, poorly fitted or top-dose-only effect;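 also: potency is read from the fitted curve at half-maximal effect; 0% = DMSO controls and full agonism = EC100 isoproterenol or metaproterenol; nearly all actives have a fitted effect of over 65% in size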
DRD3 agonist – qHTS of D3 Dopamine Receptor Agonist: qHTS; D(3) dopamine receptor (Homo sapiens), P35462; D3R DiscoveRx beta-arrestin cells, luminescence, 90 min; max activation, %; 410,000 compounds, 0.58% hits; AID 652048, 2013; in the data active = max activation above about 30%; also: 0% is about no effect
Target sequence (P35462 whole entry, looked up): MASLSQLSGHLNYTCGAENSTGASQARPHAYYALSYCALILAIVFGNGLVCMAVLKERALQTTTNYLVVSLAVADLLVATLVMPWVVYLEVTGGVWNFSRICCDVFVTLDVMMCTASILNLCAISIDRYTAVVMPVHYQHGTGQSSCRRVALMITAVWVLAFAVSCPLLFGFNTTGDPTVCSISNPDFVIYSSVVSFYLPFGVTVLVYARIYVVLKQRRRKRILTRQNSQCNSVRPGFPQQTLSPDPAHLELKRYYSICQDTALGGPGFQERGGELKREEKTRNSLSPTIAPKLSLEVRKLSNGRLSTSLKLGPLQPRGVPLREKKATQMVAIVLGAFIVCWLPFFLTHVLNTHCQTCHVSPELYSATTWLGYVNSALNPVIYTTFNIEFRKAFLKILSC
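Agonist mode: compounds and dopamine controls were applied to plated cells for 90 min at 37 degrees C after an overnight attachment at 1500 cells/well. Luminescent read-out followed 30 - 60 minutes at room temperature with DiscoveRx detection reagent.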
Giardia kill – Small Molecules that selectively kill Giardia lamblia: qHTS | Giardia lamblia trophozoite viability | activity change, % at 7.66 µM, hits read low | 340,000 compounds, 0.15% hits | AID 540267, 2011; in the data active = activity change below about -80%; inconclusive = between about -30% and that limit;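 also: parasites exposed to compound for two days anaerobically before the ATP read; % is scaled to controls: 0 for no effect and ±100 for the full control effect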
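Trophozoite viability was measured as ATP-dependent luminescence, read 15-30 min after reagent addition. Before that, parasites at 100 cells/well were exposed to compounds for 48 h, anaerobically, at 37 deg C.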
D3 antag – qHTS of D3 Dopamine Receptor Antagonist: qHTS. D(3) dopamine receptor (Homo sapiens), P35462. D3R cells, DiscoveRx beta-arrestin luminescence, antagonist mode; hits give low values. max response, negative = inhibition, %. 360,000 compounds, 2.5% hits. AID 652054, 2013; in the data active = max response below about -50%; inconclusive = no clear call, values can overlap the other calls; also: % is scaled to controls: 0 for no effect and ±100 for the full control effect
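Cells plated overnight at 1500 cells/well, then exposed to library compounds with dopamine controls for 90 minutes at 37 degrees C. DiscoveRx reagent added for 30–60 minutes at room temperature; luminescence read, quantitative HTS format.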
* hit, by the source's call; u = inconclusive; x = no result shown; ! = not confirmed by another sample.

SMILES	B2AR arrestin	DRD3 agonist	Giardia kill	D3 antag
O=C(COC(=O)c1ccccc1F)Nc1cccnc1Cl	0.3%	39.3*	-11.0	-3.1
COc1ccc(C(=O)N2CCC(N3CCN(c4ccccc4)CC3)CC2)cc1OC	-0.3%	3.0	-16.4	u
CCC(=O)c1ccc2c(c1)N(CCCN1CCN(CCO)CC1)c1ccccc1S2	x	-13.3	x	x
O=C(C1CCC(CNS(=O)(=O)c2cccs2)CC1)N1CCN(c2ccc(Cl)cc2)CC1 (stereo unspecified)	-0.7%	41.5*!	12.7	98.4
CCCCNC(=O)C1CCN(c2nc3ccc(C)cc3[nH]2)CC1	x	2.6	x	x
CCOc1ccc(C(=O)Nc2nc(-c3ccc(Br)cc3)ns2)cc1	x	11.4	x	x
O=C(Nc1nnc(-c2ccc(Cl)cc2)o1)c1nc2ccccc2s1	-0.2%	-8.5	-27.9	-73.6*
O=C(c1ccco1)N1CCN(Cc2ccc(Br)cc2)CC1	0.4%	32.7*	2.1	-1.8
Cc1ccc(C2CC(=O)n3nc(-c4ccc(F)cc4)nc3S2)cc1 (stereo unspecified)	x	-9.1	x	x
COc1cccc(N2CCN(C(=O)CN3CCSc4ccccc43)CC2)c1	x	3.5	x	x
CCN1CCN(C(c2ccccc2Cl)c2c(O)cc(C)n(CCOC)c2=O)CC1 (stereo unspecified)	x	-15.2	x	x
CC(C)/C=C/CN1CCN(CCCc2ccccc2)C(CCO)C1 (stereo unspecified)	0.8%	-17.5	-0.6	-63.0*
COc1ccccc1CNC(=O)[C@H](C)NC(=O)C1CCN(C(=O)[C@@H](N)C(C)C)CC1	-0.6%	38.0*	7.2	-4.9
Oc1cccc2ccc(/C=C/c3ccccc3Cl)nc12	0.3%	-22.1	4.0	-175.9*
COc1ccc(C2C(C#N)=C(N)Oc3n[nH]c(C)c32)cc1Cn1nnc2ccccc21 (stereo unspecified)	-1.3%	-1.2	-8.9	-61.5*
CSc1cccc(NC(=S)N(CCCN2CCCC(C)C2)Cc2cccs2)c1 (stereo unspecified)	-0.2%	-14.0	8.7	-103.6*
O=[N+]([O-])c1ccc(/C=N\N2CCN(c3ccc(Cl)cc3)CC2)cc1	-0.3%	4.4	-8.2	28.3
CCOc1cccc(N2CCN(CCNC(=O)Nc3ccc(C)cc3)CC2)c1C	0.0%	59.3*	-18.8	u
COc1cccc(CNc2cnc3ccccc3c2)c1O	-1.0%	12.9	-1.6	22.7
CC1CCN(C(=O)Cn2cc(SCc3cccc(F)c3)c3ccccc32)CC1	x	-5.3	x	x
CCCCCCSc1cccc(-c2nc3ccc(Cl)cn3c2NCCCC)c1	x	33.4*!	12.4	52.9
COc1cc(Cl)cc(/C=C/c2ccc3cccc(O)c3n2)c1OC	0.2%	-1.1	-5.9	-93.7*
CCCC1=NN(c2ccc([N+](=O)[O-])cc2)C(=O)/C1=C/N(C)C	-0.5%	5.1	-5.3	-15.3
COc1ccc(-c2ccc(C)cc2)cc1C1C2C=CCC(C)C2C(=O)N1Cc1ccccc1 (stereo unspecified)	x	x	-12.5	x
O=[N+]([O-])c1ccc(N2CCN(C(=S)NCc3ccc(Cl)cc3)CC2)cc1	-0.7%	-3.4	14.6	-53.0*
SMILES	B2AR arrestin	DRD3 agonist	Giardia kill	D3 antag
COc1ccc(NC(=O)CSc2oc(-c3ccco3)nc2S(=O)(=O)c2ccc(Br)cc2)c(OC)c1	x	-28.4	x	x
CCCC[C@@H]1CCCO[C@@](C(=O)NCc2ccccc2)(C(F)(F)F)C1	x	x	26.1	x
CCCCCCSc1ccc(-c2nc3cc(C)ccn3c2NC2CCCCC2)cc1	0.0%	-11.6	7.3	36.1
COc1ccc(NC(=O)c2noc3c2CSc2ccccc2-3)cc1Cl	x	-11.6	x	x
Cc1ccc(CN2CCC(c3cc(-c4cccs4)n[nH]3)CC2)cc1	0.4%	-6.0	9.6	-77.6*
OCCC1CN(Cc2ccc(Oc3ncccn3)cc2)CCN1Cc1ccc(F)c(F)c1 (stereo unspecified)	0.4%	-18.4	-13.8	-72.3*
COc1ccccc1/C=C\C(=O)NCC(=O)N/N=C/c1cccc(OC)c1O	0.1%	-15.9	49.5	u
CCCc1ccc(Oc2c(-c3ccc(O)c(C)c3O)n[nH]c2C)cc1	0.4%	-0.3	-12.4	-80.8*
CNc1sc(C(=O)c2ccccc2F)c(N)c1-c1nc2ccccc2s1	13.3%	-7.5	-17.7	-52.5*
CC(C)C(=O)Nc1cccc(C(=O)OCC(=O)c2ccc(Cl)cc2Cl)c1	0.0%	30.5*	2.2	44.2
CC(=O)c1ccc(NC(=O)CSc2cn(CC(=O)N3CCCCC3)c3ccccc23)cc1	x	-6.8	x	x
CCCc1ccc(Oc2cn[nH]c2-c2ccc(O)c(C)c2O)cc1	0.4%	-11.4	2.1	-10.8
Cc1nc2ccccc2c2oc(C(=O)N3CC(C)CC(C)C3)cc12 (stereo unspecified)	0.0%	0.2	-11.2	8.5
Cc1cccc(NC(=O)c2ccc([N+](=O)[O-])o2)n1	0.5%	-3.4	u	0.0
O=S(=O)(Nc1ccc2c(c1)nc1n2CCN(Cc2ccccc2)C1)c1ccccc1	-0.7%	0.4	1.2	u
COC(=O)C1CCN(Cc2cn(-c3ccccc3)nc2-c2ccc3c(c2)OCO3)CC1	-0.5%	-2.3	3.1	-69.0*
COc1ccc(-c2cc(C(F)(F)F)nc(SCCC(=O)Nc3ccccc3F)n2)cc1	x	-3.0	x	x
CCOC(=O)C1(C)CCCCCN1C(=O)c1csnn1 (stereo unspecified)	x	-4.5	x	-18.9
CC(=O)Nc1cccc(NC(=O)CSc2ccc(-c3sc(-c4ccccc4)nc3C)nn2)c1	x	-0.1	x	x
CN1CCCN=C1/C=C/c1cccs1	0.6%	0.0	-6.4	-58.2*
O=S(=O)(c1ccc(OCc2nc3ccccc3s2)c(Cl)c1)N1CCOCC1	0.1%	-12.8	-4.8	-75.5*
CCN1CCN(c2ncnc3c2cnn3-c2ccc(F)cc2)CC1	x	6.2	x	x
CN1CCC(=C(c2ccccc2)c2ccc(Br)cc2)CC1	x	-25.7	0.2	-99.0*
COc1ccc(-c2cc(-c3nnc(COC(=O)C4CC4C)o3)c3ccccc3n2)cc1OC (stereo unspecified)	-0.4%	50.5*	-12.0	34.2
NC(=O)C1CCN(C2=C(NS(=O)(=O)c3ccccc3)C(=O)c3ccccc3C2=O)CC1	0.2%	-2.2	20.6	-26.1
